Test results as given in publication PMC11006913.
Substitutions are numbered along the chain they refer to.

Assays:
Assay in all cases: PBM; 200 nM protein, PBS
Details in all cases: dsDNA, one strand shown
SHOX [1] = biological target: SHOX (Homo sapiens, UniProt O15266 103-189)
HOXB9 [2] = biological target: HOXB9 (Homo sapiens, UniProt P17482 171-250, T197M)
HOXC10 [3] = biological target: HOXC10 (Homo sapiens, UniProt Q9NYD6 254-340)
HOXB9 [4] = biological target: HOXB9 (Homo sapiens, UniProt P17482 171-250)
SHOX [5] = biological target: SHOX (Homo sapiens, UniProt O15266 103-189, R173C)
HOXC10 [6] = biological target: HOXC10 (Homo sapiens, UniProt Q9NYD6 254-340, K271E)
HOXB9 [7] = biological target: HOXB9 (Homo sapiens, UniProt P17482 171-250, R186Q)
PAX4 [8] = biological target: T1, PAX4 (Homo sapiens, UniProt O43316 9-242, R200K)
T1 sequence: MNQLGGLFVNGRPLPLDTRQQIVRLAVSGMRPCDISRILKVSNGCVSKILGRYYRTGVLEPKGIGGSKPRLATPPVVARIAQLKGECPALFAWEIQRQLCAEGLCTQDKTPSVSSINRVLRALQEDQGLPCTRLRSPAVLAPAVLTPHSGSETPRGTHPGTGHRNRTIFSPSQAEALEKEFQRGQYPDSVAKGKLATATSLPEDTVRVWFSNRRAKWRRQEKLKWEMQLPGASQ

PAX4 [9] = biological target: T2, PAX4 (Homo sapiens, UniProt O43316 9-242)
T2 sequence: T1 sequence with K192R

PAX4 [10] = biological target: T3, PAX4 (Homo sapiens, UniProt O43316 9-242, R200Q)
T3 sequence: T1 sequence with K192Q

PAX4 [11] = biological target: T4, PAX4 (Homo sapiens, UniProt O43316 9-242, F177V)
T4 sequence: T1 sequence with F169V, K192R

PAX4 [12] = biological target: T5, PAX4 (Homo sapiens, UniProt O43316 9-242, F177Y)
T5 sequence: T1 sequence with F169Y, K192R

PAX4 [13] = biological target: T6, PAX4 (Homo sapiens, UniProt O43316 9-242, R227W)
T6 sequence: T1 sequence with K192R, R219W

HOXD13 [14] = biological target: HOXD13 (Homo sapiens, UniProt P35453 263-343, T313R)
HOXD13 [15] = biological target: HOXD13 (Homo sapiens, UniProt P35453 263-343)
HOXD13 [16] = biological target: HOXD13 (Homo sapiens, UniProt P35453 263-343, T313A)
NKX3-2 [17] = biological target: NKX3-2 (Homo sapiens, UniProt P78367 192-278, P234S)
NKX3-2 [18] = biological target: NKX3-2 (Homo sapiens, UniProt P78367 192-278)
PRRX1 [19] = biological target: PRRX1 (Homo sapiens, UniProt P54821 80-166, F113S)
PITX2 = PITX2 (Homo sapiens, UniProt Q99697 72-157)
PRRX1 [20] = biological target: PRRX1 (Homo sapiens, UniProt P54821 80-166)
ALX4 [21] = biological target: ALX4 (Homo sapiens, UniProt Q9H161 200-286)
ALX4 [22] = biological target: ALX4 (Homo sapiens, UniProt Q9H161 200-286, Q225E)
ALX1 [23] = biological target: ALX1 (Homo sapiens, UniProt Q15699 118-204, L144V)
ALX1 [24] = biological target: ALX1 (Homo sapiens, UniProt Q15699 118-204, L144R)
ALX1 [25] = biological target: ALX1 (Homo sapiens, UniProt Q15699 118-204)
ALX3 [26] = biological target: ALX3 (Homo sapiens, UniProt O95076 139-225)
VAX1 [27] = biological target: VAX1 (Homo sapiens, UniProt Q5SQQ9 86-172)
VAX1 [28] = biological target: VAX1 (Homo sapiens, UniProt Q5SQQ9 86-172, T142I)
VAX1 [29] = biological target: VAX1 (Homo sapiens, UniProt Q5SQQ9 86-172, K157R)
HOXA2 [30] = biological target: HOXA2 (Homo sapiens, UniProt O43364 129-215, R185T)
ALX3 [31] = biological target: ALX3 (Homo sapiens, UniProt O95076 139-225, N203Q)
HOXA2 [32] = biological target: HOXA2 (Homo sapiens, UniProt O43364 129-215, R185K)
ALX3 [33] = biological target: ALX3 (Homo sapiens, UniProt O95076 139-225, L168Q)
ALX3 [34] = biological target: ALX3 (Homo sapiens, UniProt O95076 139-225, L168V)
HOXA2 [35] = biological target: HOXA2 (Homo sapiens, UniProt O43364 129-215, Y150S)
ALX3 [36] = biological target: ALX3 (Homo sapiens, UniProt O95076 139-225, N203S)
HOXA2 [37] = biological target: HOXA2 (Homo sapiens, UniProt O43364 129-215)
Sequence of HOXA2 (Homo sapiens, UniProt O43364 129-215) (O43364 129-215): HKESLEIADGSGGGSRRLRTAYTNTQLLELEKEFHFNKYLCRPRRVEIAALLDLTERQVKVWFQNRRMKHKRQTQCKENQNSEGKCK

Sequence of HOXC10 (Homo sapiens, UniProt Q9NYD6 254-340) (Q9NYD6 254-340): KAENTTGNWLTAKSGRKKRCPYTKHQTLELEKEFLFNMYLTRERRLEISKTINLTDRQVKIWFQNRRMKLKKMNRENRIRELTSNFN
Sequence of SHOX (Homo sapiens, UniProt O15266 103-189, R173C) (O15266 103-189 R173C): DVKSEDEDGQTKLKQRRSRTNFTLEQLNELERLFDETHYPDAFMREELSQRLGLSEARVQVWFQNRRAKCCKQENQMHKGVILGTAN
Sequence of HOXC10 (Homo sapiens, UniProt Q9NYD6 254-340, K271E) (Q9NYD6 254-340 K271E): as the sequence (Q9NYD6 254-340) above, with K18E counted along it
Sequence of SHOX (Homo sapiens, UniProt O15266 103-189) (O15266 103-189): as the sequence (O15266 103-189 R173C) above, with C71R counted along it
Sequence of ALX1 (Homo sapiens, UniProt Q15699 118-204) (Q15699 118-204): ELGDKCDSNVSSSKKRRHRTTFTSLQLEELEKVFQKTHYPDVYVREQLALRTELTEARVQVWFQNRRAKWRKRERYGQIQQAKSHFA
Sequence of ALX4 (Homo sapiens, UniProt Q9H161 200-286, Q225E) (Q9H161 200-286 Q225E): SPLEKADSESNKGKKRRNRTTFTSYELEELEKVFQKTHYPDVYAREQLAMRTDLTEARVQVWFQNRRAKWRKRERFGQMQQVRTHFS
Sequence of ALX1 (Homo sapiens, UniProt Q15699 118-204, L144V) (Q15699 118-204 L144V): as the sequence (Q15699 118-204) above, with L27V counted along it
Sequence of PRRX1 (Homo sapiens, UniProt P54821 80-166, F113S) (P54821 80-166 F113S): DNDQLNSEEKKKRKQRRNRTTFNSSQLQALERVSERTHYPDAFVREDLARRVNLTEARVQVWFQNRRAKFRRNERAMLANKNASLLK
Sequence of ALX4 (Homo sapiens, UniProt Q9H161 200-286) (Q9H161 200-286): as the sequence (Q9H161 200-286 Q225E) above, with E26Q counted along it
Sequence of ALX3 (Homo sapiens, UniProt O95076 139-225) (O95076 139-225): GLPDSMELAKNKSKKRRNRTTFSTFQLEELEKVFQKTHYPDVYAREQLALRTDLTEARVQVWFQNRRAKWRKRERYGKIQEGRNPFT
Sequence of ALX1 (Homo sapiens, UniProt Q15699 118-204, L144R) (Q15699 118-204 L144R): as the sequence (Q15699 118-204) above, with L27R counted along it
Sequence of PRRX1 (Homo sapiens, UniProt P54821 80-166) (P54821 80-166): as the sequence (P54821 80-166 F113S) above, with S34F counted along it
Sequence of VAX1 (Homo sapiens, UniProt Q5SQQ9 86-172) (Q5SQQ9 86-172): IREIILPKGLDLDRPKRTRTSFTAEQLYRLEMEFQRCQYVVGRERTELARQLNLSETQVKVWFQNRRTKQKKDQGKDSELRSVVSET
Sequence of ALX3 (Homo sapiens, UniProt O95076 139-225, L168V) (O95076 139-225 L168V): as the sequence (O95076 139-225) above, with L30V counted along it
Sequence of HOXA2 (Homo sapiens, UniProt O43364 129-215, R185T) (O43364 129-215 R185T): as the sequence (O43364 129-215) above, with R57T counted along it
Sequence of HOXB9 (Homo sapiens, UniProt P17482 171-250) (P17482 171-250): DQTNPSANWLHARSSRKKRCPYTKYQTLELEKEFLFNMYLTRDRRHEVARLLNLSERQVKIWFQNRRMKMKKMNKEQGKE
Sequence of VAX1 (Homo sapiens, UniProt Q5SQQ9 86-172, T142I) (Q5SQQ9 86-172 T142I): as the sequence (Q5SQQ9 86-172) above, with T57I counted along it
Sequence of HOXB9 (Homo sapiens, UniProt P17482 171-250, R186Q) (P17482 171-250 R186Q): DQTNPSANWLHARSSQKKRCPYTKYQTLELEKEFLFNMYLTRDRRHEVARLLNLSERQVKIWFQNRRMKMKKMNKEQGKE
Sequence of ALX3 (Homo sapiens, UniProt O95076 139-225, N203Q) (O95076 139-225 N203Q): as the sequence (O95076 139-225) above, with N65Q counted along it
Sequence of NKX3-2 (Homo sapiens, UniProt P78367 192-278, P234S) (P78367 192-278 P234S): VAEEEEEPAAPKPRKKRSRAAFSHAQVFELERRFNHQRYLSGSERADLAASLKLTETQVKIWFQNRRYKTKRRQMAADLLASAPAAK
Sequence of HOXA2 (Homo sapiens, UniProt O43364 129-215, R185K) (O43364 129-215 R185K): as the sequence (O43364 129-215) above, with R57K counted along it
Sequence of VAX1 (Homo sapiens, UniProt Q5SQQ9 86-172, K157R) (Q5SQQ9 86-172 K157R): as the sequence (Q5SQQ9 86-172) above, with K72R counted along it
Sequence of HOXD13 (Homo sapiens, UniProt P35453 263-343) (P35453 263-343): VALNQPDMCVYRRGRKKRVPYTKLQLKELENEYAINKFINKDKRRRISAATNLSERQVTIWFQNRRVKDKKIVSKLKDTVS
Sequence of HOXB9 (Homo sapiens, UniProt P17482 171-250, T197M) (P17482 171-250 T197M): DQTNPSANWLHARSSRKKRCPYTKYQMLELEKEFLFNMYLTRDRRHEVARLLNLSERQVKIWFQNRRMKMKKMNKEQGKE
Sequence of ALX3 (Homo sapiens, UniProt O95076 139-225, N203S) (O95076 139-225 N203S): as the sequence (O95076 139-225) above, with N65S counted along it
Sequence of ALX3 (Homo sapiens, UniProt O95076 139-225, L168Q) (O95076 139-225 L168Q): as the sequence (O95076 139-225) above, with L30Q counted along it
Sequence of NKX3-2 (Homo sapiens, UniProt P78367 192-278) (P78367 192-278): as the sequence (P78367 192-278 P234S) above, with S43P counted along it
Sequence of HOXA2 (Homo sapiens, UniProt O43364 129-215, Y150S) (O43364 129-215 Y150S): as the sequence (O43364 129-215) above, with Y22S counted along it
Sequence of HOXD13 (Homo sapiens, UniProt P35453 263-343, T313A) (P35453 263-343 T313A): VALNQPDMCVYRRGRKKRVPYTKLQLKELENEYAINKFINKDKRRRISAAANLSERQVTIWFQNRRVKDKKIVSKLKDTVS
Sequence of HOXD13 (Homo sapiens, UniProt P35453 263-343, T313R) (P35453 263-343 T313R): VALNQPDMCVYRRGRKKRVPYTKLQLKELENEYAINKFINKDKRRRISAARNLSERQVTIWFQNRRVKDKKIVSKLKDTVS

## TAAATGGA
SHOX [1]
  binding signal: 8.78 upbm affinity estimate (log intensity, higher = more binding, comparable within an allelic series)

## CGCTGACC
SHOX [1]
  binding signal: 7.27 upbm affinity estimate (log intensity, higher = more binding, comparable within an allelic series)
HOXB9 [2]
  binding signal: 8.61 upbm affinity estimate (log intensity, higher = more binding, comparable within an allelic series)
HOXC10 [3]
  binding signal: 10.1 upbm affinity estimate (log intensity, higher = more binding, comparable within an allelic series)
HOXB9 [4]
  binding signal: 8.64 upbm affinity estimate (log intensity, higher = more binding, comparable within an allelic series)
SHOX [5]
  binding signal: 7.24 upbm affinity estimate (log intensity, higher = more binding, comparable within an allelic series)
HOXC10 [6]
  binding signal: 10.1 upbm affinity estimate (log intensity, higher = more binding, comparable within an allelic series)
HOXB9 [7]
  binding signal: 8.66 upbm affinity estimate (log intensity, higher = more binding, comparable within an allelic series)

## AATCGTGT
SHOX [1]
  binding signal: 8.39 upbm affinity estimate (log intensity, higher = more binding, comparable within an allelic series)

## AATGGTAC
SHOX [1]
  binding signal: 8.43 upbm affinity estimate (log intensity, higher = more binding, comparable within an allelic series)

## GGGAACCC
SHOX [1]
  binding signal: 7.2 upbm affinity estimate (log intensity, higher = more binding, comparable within an allelic series)
PAX4 [8]
  binding signal: 9.42 upbm affinity estimate (log intensity, higher = more binding, comparable within an allelic series)
PAX4 [9]
  binding signal: 9.42 upbm affinity estimate (log intensity, higher = more binding, comparable within an allelic series)
PAX4 [10]
  binding signal: 9.62 upbm affinity estimate (log intensity, higher = more binding, comparable within an allelic series)
SHOX [5]
  binding signal: 7.06 upbm affinity estimate (log intensity, higher = more binding, comparable within an allelic series)
PAX4 [11]
  binding signal: 9.39 upbm affinity estimate (log intensity, higher = more binding, comparable within an allelic series)
PAX4 [12]
  binding signal: 9.36 upbm affinity estimate (log intensity, higher = more binding, comparable within an allelic series)
PAX4 [13]
  binding signal: 9.48 upbm affinity estimate (log intensity, higher = more binding, comparable within an allelic series)

## CCCTTCGA
SHOX [1]
  binding signal: 6.95 upbm affinity estimate (log intensity, higher = more binding, comparable within an allelic series)
HOXC10 [3]
  binding signal: 10 upbm affinity estimate (log intensity, higher = more binding, comparable within an allelic series)
HOXD13 [14]
  binding signal: 9.49 upbm affinity estimate (log intensity, higher = more binding, comparable within an allelic series)
SHOX [5]
  binding signal: 7.13 upbm affinity estimate (log intensity, higher = more binding, comparable within an allelic series)
HOXD13 [15]
  binding signal: 9.43 upbm affinity estimate (log intensity, higher = more binding, comparable within an allelic series)
HOXC10 [6]
  binding signal: 10.1 upbm affinity estimate (log intensity, higher = more binding, comparable within an allelic series)
HOXD13 [16]
  binding signal: 9.48 upbm affinity estimate (log intensity, higher = more binding, comparable within an allelic series)

## ACGGGGCC
SHOX [1]
  binding signal: 7.07 upbm affinity estimate (log intensity, higher = more binding, comparable within an allelic series)
HOXC10 [3]
  binding signal: 10.1 upbm affinity estimate (log intensity, higher = more binding, comparable within an allelic series)
SHOX [5]
  binding signal: 7.17 upbm affinity estimate (log intensity, higher = more binding, comparable within an allelic series)
HOXC10 [6]
  binding signal: 10.1 upbm affinity estimate (log intensity, higher = more binding, comparable within an allelic series)
NKX3-2 [17]
  binding signal: 10.8 upbm affinity estimate (log intensity, higher = more binding, comparable within an allelic series)
NKX3-2 [18]
  binding signal: 10.8 upbm affinity estimate (log intensity, higher = more binding, comparable within an allelic series)

## CCCGGCAC
SHOX [1]
  binding signal: 7.01 upbm affinity estimate (log intensity, higher = more binding, comparable within an allelic series)
PRRX1 [19]
  binding signal: 9.16 upbm affinity estimate (log intensity, higher = more binding, comparable within an allelic series)
PITX2
  binding signal: 7.81 upbm affinity estimate (log intensity, higher = more binding, comparable within an allelic series)
SHOX [5]
  binding signal: 7.19 upbm affinity estimate (log intensity, higher = more binding, comparable within an allelic series)
PRRX1 [20]
  binding signal: 9.19 upbm affinity estimate (log intensity, higher = more binding, comparable within an allelic series)

## AGCTCCAG
SHOX [1]
  binding signal: 7.12 upbm affinity estimate (log intensity, higher = more binding, comparable within an allelic series)
ALX4 [21]
  binding signal: 7.91 upbm affinity estimate (log intensity, higher = more binding, comparable within an allelic series)
ALX4 [22]
  binding signal: 8.27 upbm affinity estimate (log intensity, higher = more binding, comparable within an allelic series)
ALX1 [23]
  binding signal: 6.26 upbm affinity estimate (log intensity, higher = more binding, comparable within an allelic series)
SHOX [5]
  binding signal: 7.22 upbm affinity estimate (log intensity, higher = more binding, comparable within an allelic series)
ALX1 [24]
  binding signal: 6.27 upbm affinity estimate (log intensity, higher = more binding, comparable within an allelic series)
ALX1 [25]
  binding signal: 6.1 upbm affinity estimate (log intensity, higher = more binding, comparable within an allelic series)

## AATAATAC
SHOX [1]
  binding signal: 9.32 upbm affinity estimate (log intensity, higher = more binding, comparable within an allelic series)
PRRX1 [19]
  binding signal: 10.6 upbm affinity estimate (log intensity, higher = more binding, comparable within an allelic series)
ALX3 [26]
  binding signal: 10.3 upbm affinity estimate (log intensity, higher = more binding, comparable within an allelic series)
PRRX1 [20]
  binding signal: 12.3 upbm affinity estimate (log intensity, higher = more binding, comparable within an allelic series)

## CCACCCGG
SHOX [1]
  binding signal: 7.19 upbm affinity estimate (log intensity, higher = more binding, comparable within an allelic series)
ALX4 [21]
  binding signal: 8.21 upbm affinity estimate (log intensity, higher = more binding, comparable within an allelic series)
ALX4 [22]
  binding signal: 8.29 upbm affinity estimate (log intensity, higher = more binding, comparable within an allelic series)
ALX1 [23]
  binding signal: 6.62 upbm affinity estimate (log intensity, higher = more binding, comparable within an allelic series)
SHOX [5]
  binding signal: 7.17 upbm affinity estimate (log intensity, higher = more binding, comparable within an allelic series)
ALX1 [24]
  binding signal: 6.65 upbm affinity estimate (log intensity, higher = more binding, comparable within an allelic series)
VAX1 [27]
  binding signal: 7.3 upbm affinity estimate (log intensity, higher = more binding, comparable within an allelic series)
VAX1 [28]
  binding signal: 7 upbm affinity estimate (log intensity, higher = more binding, comparable within an allelic series)
ALX1 [25]
  binding signal: 6.35 upbm affinity estimate (log intensity, higher = more binding, comparable within an allelic series)
VAX1 [29]
  binding signal: 7.13 upbm affinity estimate (log intensity, higher = more binding, comparable within an allelic series)

## CGCCGGCG
SHOX [1]
  binding signal: 7.07 upbm affinity estimate (log intensity, higher = more binding, comparable within an allelic series)
HOXA2 [30]
  binding signal: 7.18 upbm affinity estimate (log intensity, higher = more binding, comparable within an allelic series)
ALX3 [31]
  binding signal: 7.92 upbm affinity estimate (log intensity, higher = more binding, comparable within an allelic series)
SHOX [5]
  binding signal: 7.15 upbm affinity estimate (log intensity, higher = more binding, comparable within an allelic series)
HOXA2 [32]
  binding signal: 10.2 upbm affinity estimate (log intensity, higher = more binding, comparable within an allelic series)
ALX3 [26]
  binding signal: 7.79 upbm affinity estimate (log intensity, higher = more binding, comparable within an allelic series)
ALX3 [33]
  binding signal: 7.73 upbm affinity estimate (log intensity, higher = more binding, comparable within an allelic series)
ALX3 [34]
  binding signal: 7.68 upbm affinity estimate (log intensity, higher = more binding, comparable within an allelic series)
HOXA2 [35]
  binding signal: 10.3 upbm affinity estimate (log intensity, higher = more binding, comparable within an allelic series)
ALX3 [36]
  binding signal: 8.03 upbm affinity estimate (log intensity, higher = more binding, comparable within an allelic series)
HOXA2 [37]
  binding signal: 7.22 upbm affinity estimate (log intensity, higher = more binding, comparable within an allelic series)
